Inconclusive results are not listed. A number with no mark means an inactive call. Active and inactive are the calls of the source. The call rests on the fitted dose curve; in most records, active means well fitted inhibition curve with a large enough effect; inconclusive means small, poorly fitted or top-dose-only effect; inactive means flat fitted curve, though single readings scatter.
biological target: Calcium and integrin-binding protein 1 (Homo sapiens) (UniProt Q99828); test: Primary qHTS for Identification of Calcium Integrin Binding Protein 1 (CIB1) Competitor (AID 1508620); conditions: CIB1-GST / FITC-alphaIIb peptide fluorescence polarization; series mostly up to 114 µM; activity change, negative = inhibition: at the top concentration;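 further: GST tagged CIB1 binding a fluorescein labelled alphaIIb integrin peptide tracer; top concentration of the series differs between compounds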
Outline: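 Fluorescence polarization competition: CIB1-GST (1 uM final) preincubated with compound 15 min at room temperature, then FITC-labeled alphaIIb peptide (100 nM final) added for another 15 min. Polarization read at Ex 480/Em 540.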
On the % scale 0 is the no-effect control and ±100 the full control effect.

Sequence of Calcium and integrin-binding protein 1 (Homo sapiens) (Q99828 whole entry, looked up): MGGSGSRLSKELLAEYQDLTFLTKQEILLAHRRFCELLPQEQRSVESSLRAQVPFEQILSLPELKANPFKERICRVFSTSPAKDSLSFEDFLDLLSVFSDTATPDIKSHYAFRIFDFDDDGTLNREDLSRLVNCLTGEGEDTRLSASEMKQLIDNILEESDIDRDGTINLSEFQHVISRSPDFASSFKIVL

| Structure (SMILES) | activity change, negative = inhibition | Potency |
| --- | --- | --- |
| Cc1cc(C)n2ncc(C(=O)Nc3ccc4c(c3)OCCO4)c2n1 | 2.7% |  |
| CCOc1ccccc1-c1nnc2n1N=C(c1cccc(OC)c1)CS2 | -4.08% |  |
| Fc1cc(Cl)cc(-c2ccc(CNc3nc(-c4ccccc4C(F)(F)F)nc4ccccc34)cc2)c1 | 36.4% |  |
| Cc1ccc(NCc2ccc(O)c3ncccc23)c(F)c1 | 7.59% |  |
| COc1ccccc1C1N=C(Nc2nc3ccccc3o2)NC2=C1C(=O)CCC2 (stereo not given) | -18% |  |
| N#Cc1ccccc1CNc1nc2ncc(Br)cc2[nH]1 | -6.43% |  |
| O=C1CCc2cc(S(=O)(=O)Nc3cccc4ccccc34)ccc2N1 | -0.814% |  |
| Cc1ccc(N2CCN(S(=O)(=O)c3ccc4c(c3)CC(=O)N4)CC2)cc1 | 0.009% [at 228 µM] |  |
| CONC(=O)C[C@@H](C#N)NC(=O)[C@@H]1CCCN1C(=O)[C@@H](NC(=O)c1ccc(N)c(Cl)c1)C(C)(C)C | 4.8% |  |
| Cn1nnnc1Sc1ncnc2scc(-c3cnc(N)nc3)c12 | -1.45% |  |
| O=C1c2ccccc2NC(c2ccc(-c3cccc(F)c3)o2)N1O (stereo not given) | -8.38% |  |
| CC(=O)c1ccc(N2CCN(S(=O)(=O)c3ccc4c(c3)CC(=O)N4)CC2)cc1 | 9.77% [at 228 µM] |  |
| O=C(O)c1ccc(O)c2ncc(-c3ccc(C(=O)N4CCNCC4)cc3)cc12 | -2.37% |  |
| COc1ccc(C2=Nn3c(nnc3-c3ccc(OC)cc3OC)SC2)cc1 | -1.79% |  |
| COc1nccc(-c2nc(Nc3ccc(F)c(F)c3)c3ccccc3n2)c1Cl | 5.91% |  |
| FC(F)(F)c1ccc(-c2nc(NCc3ccc(-c4ccnc(C(F)(F)F)c4)cc3)c3ccccc3n2)cc1 | 5.6% |  |
| N#Cc1ccc(C[C@H](C(=O)O)N2C(=O)c3ccc(C(=O)O)cc3C2=O)cc1 | -0.401% |  |
| CC(=O)c1ccc(-c2csc3ncnc(Sc4nnnn4C)c23)cc1 | 7.44% |  |
| Fc1cnc(-c2ccccc2C(F)F)nc1NCC1CCN(c2cnccn2)C1 (stereo not given) | -2.93% |  |
| O=C1CCc2cc(S(=O)(=O)Nc3ccc(Cl)c(Cl)c3)c(F)cc2N1 |  | inactive |

| Structure (SMILES) | activity change, negative = inhibition | Potency |
| --- | --- | --- |
| O=[S+]([O-])(Nc1ccccc1)c1ccc(NCc2ccc(Cl)cc2O)cc1 | 1.97% |  |
| Cc1cc(C)n2ncc(C(=O)Nc3ccc4c(c3)OCO4)c2n1 | -1.23% |  |
| Cc1c(P(=S)(c2ccccc2)c2ccccc2)c2ccccc2n1C/C=C/c1ccccc1 | 2.69% |  |
| Brc1ccc(-c2csc(N3CCNCC3)n2)cc1 | 2.3% |  |
| O=C(O)c1ccc2c(c1)C(=O)N([C@H](Cc1cccc3ccccc13)C(=O)O)C2=O | 0.912% |  |
| CC(=O)N1CCN(c2ccc(NCc3ccc(Br)o3)cc2)CC1 | -4.72% |  |
| CC(C)(C)OC(=O)NCc1nnc(-c2cc3ccccc3[nH]2)o1 | -2.65% |  |
| Cn1nnnc1Sc1ncnc2scc(-c3cccs3)c12 | -5.79% |  |
| Cc1ccc(S(=O)(=O)N2CCN(c3nc(C#N)nc4ccccc34)CC2)cc1 | 4.07% |  |
| Cc1cc2c(s1)c1cnn(Cc3ccc(C)c(F)c3)c(=O)c1n2C | 8.21% |  |
| c1nc(N2CCOCC2)c2cc(-c3ccc4c(c3)OCO4)ccc2n1 | -2.44% |  |
| Cn1nnnc1Sc1ncnc2scc(-c3cccc(Br)c3)c12 | 2.72% |  |
| CC(=O)Nc1ccccc1NC(=O)c1cnn2c(C)cc(C)nc12 | 0.0809% |  |
| Cc1ccc(NS(=O)(=O)c2ccc3c(c2)C(Cl)(Cl)C(=O)N3)cc1C | 4.95% |  |
| COc1ccc(-c2nnc3n2N=C(c2ccc(OC)c(OC)c2)CS3)cc1 | -2.27% |  |
| COc1ccc(C2Nc3ccccc3C(=O)N2Cc2ccco2)cc1COc1cccc(NC(C)=O)c1 (stereo not given) | 3.91% |  |
| CCSC1=NS(=O)(=O)c2ccccc21 | -1.58% |  |
| CC(C)(C)OC(=O)N1CCN(c2ccc(NCc3ccc(-c4ccc(C(C)(C)C)cc4)o3)cc2)CC1 | 4.2% |  |
| COc1ccc(C(=O)O)cc1COc1ccc(NC(C)=O)cc1 | -8.26% |  |
| O=[S+]([O-])(NC[C@H]1CCC[C@H](CN[S+](=O)([O-])c2c(F)cccc2F)C1)c1ccc2c(c1)OCCO2 | 1.79% |  |
